Most compounds without a hit are left out; they make up all but 4.6% or so of the library.
V-ATPase pHluor = regulators of yeast V-ATPase proton pumping, primary screen, pHLuorin cytosolic pH fluorescence | hit rate 0.37% among 350,000 | AID 504577, 2011 | response, % at 10 µM | S. cerevisiae; in the data active = response mostly above about 7.3%, no sharp cut-off; inactive = mostly below about 5.4%; also: actives read high
tim23-1 inh = growth inhibitors of tim23-1 mutant yeast, primary screen, luminescence, uHTS; S. cerevisiae tim23-1 growth, BacTiter-Glo luminescence, 24 h; inhibition, % at 20 µM; hit rate 1.3% among 330,000;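 active = growth inhibition of the mutant yeast at or above 50%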;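 also: temperature-sensitive mutant grown at 25 °C; plate controls were DMSO-treated mutant yeast for no effect and medium wells lacking yeast for full effect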
TIM10 inh = growth inhibitors of isogenic TIM10 control yeast, primary screen, counter-screen for tim10-1 yeast inhibitor project, luminescence, uHTS | S. cerevisiae TIM10 strain growth, BacTiter-Glo luminescence, 24 h | inhibition, % at 10 µM | hit rate 1.4% among 330,000 | AID 463195, 2010;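 active = inhibition of 40% or more at the single tested concentration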;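 also: wild-type TIM10 isogenic control strain grown at permissive 25 °C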
tim10-1 inh = growth inhibitors of tim10-1 mutant yeast, primary screen, luminescence, uHTS; hit rate 2.2% among 330,000; AID 463190, 2010; inhibition, % at 20 µM; S. cerevisiae tim10-1 ts strain growth, BacTiter-Glo, 24 h;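 active = inhibition of at least 40%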;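 also: mutant grown at 25 °C; 0% = DMSO wells with yeast and 100% = wells holding no yeast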
SKKanGAS inh = S. pyogenes SKKanGAS growth inhibitors in kanamycin, primary screen, streptokinase expression inhibitor project, SKKanGAS strain, BacTiter-Glo luminescence | 6 h | hit rate 1.3% among 300,000 | inhibition, % at 7.5 µM;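 active = mean replicate score, as percent of positive control median, at least 50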;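 also: strain carries kanamycin resistance gene driven by streptokinase promoter and grows in 40 µg/ml kanamycin; loss of luminescence reflects streptokinase promoter inhibition or plain growth inhibition; 0% = median of DMSO wells and 100% = positive control at its reference dose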
PfHsp90 set2 = growth inhibition of PfHsp90-expressing yeast, primary screen, antimalarial PfHsp90 inhibitor project, S. cerevisiae, BacTiter-Glo luminescence, single point, set 2 | BacTiter-Glo ATP, 48 h; yeast lacking PDR1 and PDR3 efflux regulators | inhibition, % at 9.4 µM | hit rate 0.32% among 310,000 | AID 504621, 2011;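 active = every replicate shows inhibition above about 80%, whatever the replicate mean, limit read from the data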;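 also: 0% = DMSO neutral controls and 100% = 20 µM radicicol positive controls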
tim10 confirm = growth inhibitors of wild-type TIM10 yeast, confirmation, counter-screen for tim10-1 synthetic lethality project, single concentration, luminescence, S. cerevisiae | shares compounds with TIM10 inh | S. cerevisiae tim10 strain growth, BacTiter-Glo luminescence, 24 h | inhibition, % at 10 µM | hit rate 63% among 4,600 | AID 463215, 2010;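 active = inhibition of yeast growth at or above a set limit in either of two replicates at 10 µM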;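 also: this counterscreen used the strain with wild-type TIM10; 0% = yeast with DMSO and 100% = medium wells lacking yeast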
Numbers without * were called inactive; x = no result shown; ! = not active in a repeat.

SMILES | V-ATPase pHluor | tim23-1 inh | TIM10 inh | tim10-1 inh | SKKanGAS inh | PfHsp90 set2 | tim10 confirm
Oc1ccccc1-c1cc(C(F)(F)C(F)F)nc(-c2ccccc2)n1 | 0 | 2 | -3 | 11 | 6 | 19 | x
CCOc1ccc(OCCSc2ccc(S(=O)(=O)N3CCN(C)CC3)cn2)cc1 | 0 | 50 | 46* | 38 | x | -1 | 52*
CCCCOc1c(Br)cc(/C=C2\N=C(C)OC2=O)cc1OCC | -1 | 47 | 49* | 37 | -4 | 15 | 19
S=C(NCc1ccco1)Nc1cccc(Cl)c1Cl | 8 | 38 | 41* | 31 | 1 | x | 29
C/C(=N\NC(=S)Nc1ccc(F)cc1)c1ccc2c(c1)OCCO2 | 0 | 38 | 44* | 35 | 3 | 0 | 51*
Cc1ccc(C(=O)/C=C/Nc2ccccn2)cc1 | 4 | 30 | 43* | 3 | 12 | 3 | 30
Cc1cccc(OCC(O)CN2CCN(c3ccccn3)CC2)c1C (stereo not drawn) | -1 | -6 | 98* | -6 | -6 | -29 | 1
C/C(=N\Nc1ccc(S(=O)(=O)N2CCCCC2)cn1)c1cccc(Br)c1 | 1 | 45 | 41* | 25 | x | 0 | 45*
O=C(c1ccccc1)[C@H]1[C@H](c2ccccc2)[C@@]2(N=C(c3ccccc3)OC2=O)C2c3ccccc3C=NN21 (stereo partly drawn) | x | 22 | 42* | 34 | 5 | x | 25
Cc1ccc2nc(-c3ccncc3)cc(-c3ccccc3)c2c1 | -6 | 42 | 28 | 33 | -7 | -8 | x
COc1cc(C(=O)NCC2CCCO2)ccc1OCc1ccc(Cl)cc1 (stereo not drawn) | 0 | 38 | 3 | 20 | x | -23 | x
C[C@@H]1CN([C@@H](C)CO)C(=O)c2ccccc2-c2ccccc2CO[C@@H]1CN(C)S(=O)(=O)c1ccc(C(F)(F)F)cc1 | 2 | x | x | x | x | x | x
Fc1ccc2nc(Nc3ccccc3)sc2c1 | 1 | 24 | 43* | 30 | -1 | -23 | 30
Cc1cc(C(=O)Cn2cnc3ccc(Cl)cc3c2=O)c(C)n1C1CC1 | -1 | x | x | x | x | 28 | x
COc1cccc(C(=O)NCCS(=O)(=O)N2CCC(C)CC2)c1 | 1 | -9 | -6 | -5 | -3 | -32 | x
O=C(Nc1ccc2c(c1)OCCO2)c1cccc(C(=O)Nc2ccc3c(c2)OCCO3)c1 | -1 | -4 | 9 | -11 | 24 | -6 | x
O=C(CCCN1C(=O)/C(=C/c2cccs2)SC1=S)Nc1ccccn1 | 1 | -4 | 4 | 13 | 11 | 5 | x
CCn1nnc(NC(=S)NC(=O)c2ccc(-c3cccc(Cl)c3)o2)n1 | 0 | 41 | 35 | 35 | -6 | -17 | x
Cc1ccsc1/C=N/NC(=S)NCc1ccccc1 | 6 | 28 | 54* | 35 | 0 | -9 | 44*
O=C(N/N=C/C1C(c2ccccc2)C1(Cl)Cl)c1cccc(Cl)c1 (stereo not drawn) | -2 | 44 | 40* | 37 | 8 | -18 | 12
COc1cccc(C2=NCCc3cc4c(cc32)OCO4)c1OC | -1 | 10 | 9 | 19 | 14 | -2 | x
O=C1COc2ccc(C(=O)COC(=O)c3ccc([N+](=O)[O-])cc3Cl)cc2N1 | 0 | 2 | 26 | 17 | x | -16 | x
CCc1c(C)nc2cc(-c3cccc(Br)c3)[nH]n2c1=O | 2 | 1 | -7 | -20 | 8 | -2 | x
C[C@@H]1CN([C@@H](C)CO)C(=O)CCCn2nncc2CO[C@H]1CN(C)C(=O)Nc1cccc(Oc2ccccn2)c1 | -1 | x | x | x | x | x | x
O=C(COC(=O)c1ccccc1Cc1ccccc1)NC1CCS(=O)(=O)C1 (stereo not drawn) | -2 | -1 | 5 | -1 | -22 | 9 | x
SMILES | V-ATPase pHluor | tim23-1 inh | TIM10 inh | tim10-1 inh | SKKanGAS inh | PfHsp90 set2 | tim10 confirm
COc1ccc2cc3[n+](cc2c1OC)CCc1cc2c(cc1-3)OCO2 | 2 | 12 | 51*! | 39 | 7 | -3 | 30
O=C(CSc1ncnc2ccccc12)c1ccc2c(c1)OCCO2 | -3 | 46 | 47* | 37 | -17 | -23 | -29
CC(=O)N1C[C@H]2CON(C)[C@H]2C[C@H]1c1cccc(-c2ccc(C#N)cc2)c1 | -1 | x | x | x | x | x | x
CCCn1c(O)c(/C=C2\C=NN=C2c2ccccc2)sc1=S | -1 | 8 | 42* | 39 | 3 | x | 24
COC(=O)C[C@H]1c2cc(C(F)(F)F)ccc2S(=O)(=O)N1Cc1ccccc1OC | 2 | 16 | -5 | 8 | -4 | -10 | x
Cc1nnc(SCc2nc3ccccc3[nH]2)s1 | 3 | -8 | -2 | -6 | 0 | 1 | x
Cc1ccc(NC(=O)c2ccccc2NS(=O)(=O)c2ccc(Cl)s2)cc1S(=O)(=O)N1CCOCC1 | 3 | 16 | -5 | 15 | 38 | 5 | x
O=Nc1c(O)n(Cc2ccc(Cl)cc2)c2ccccc12 | -4 | 14 | 32 | 35 | 8 | -38 | x
Cn1cc(Br)c(NC(=O)/C=C/C(=O)O)n1 | -3 | 17 | 66* | 2 | -2 | -19 | 3
N/C(=N\OC(=O)c1ccco1)c1cccnc1 | 0 | 8 | -7 | -8 | -17 | 5 | x
CC1=CC(C)(C)NC(=S)N1c1cc(C)cc(C)c1 | 3 | 29 | 45* | 33 | -2 | 8 | 22
Cc1cc(-c2ccccc2)nc(N/N=C/c2ccco2)n1 | 3 | 42 | 45* | 39 | -1 | x | 37*
Cc1nc(-c2ccccn2)nc(SCC(=O)c2ccc(F)cc2)c1Cl | -1 | 41 | 41* | 29 | 85* | 14 | 42*
O=C(c1ccc(Cn2c(=S)[nH]c3ccccc3c2=O)cc1)N1CCN(c2ccccn2)CC1 | 1 | 30 | 73* | 20 | 20 | x | 4
CC(C)c1ccc(C(O)Cc2nc3ccccc3n2C)cc1 (stereo not drawn) | 3 | 17 | 43* | 17 | 17 | 11 | -4
COc1ccc2cc3cc(C(=O)NCCN4CCc5ccccc5C4)sc3nc2c1 | 6 | 22 | 69* | 26 | 2 | -30 | 67*
Fc1ccccc1OCC1CCCN(Cc2nc(CC3CC3)no2)C1 (stereo not drawn) | 2 | 27 | 9 | 19 | 11 | 8 | x
O=C(Nc1cccc(O)c1)c1ccccc1 | -2 | 26 | 40* | 16 | 2 | 7 | -10
CC(C)(C)c1ccc(OCC(O)CN2CCOCC2)cc1 (stereo not drawn) | -2 | -4 | 48* | 4 | -6 | -16 | 8
CC1CCc2sc(NC(=O)C3CC(Cl)=CCC3C(=O)O)c(C#N)c2C1 (stereo not drawn) | -1 | 18 | 5 | 28 | 15 | 8 | x
COc1ccc(N(CC(=O)N/N=C/c2cc(OC)ccc2OC)S(=O)(=O)c2ccccc2)cc1 | 3 | 11 | 55* | 7 | 18 | -27 | 17

Screens (PubChem)
